Measurements as given in PubChem BioAssay (Tox21).
Inconclusive results are not listed. The source made the active and inactive calls. Unless noted, the call rests on the fitted dose curve; in most records, active means well fitted curve in the direction sought with a large enough effect in the repeat runs; inconclusive means weak or mixed curves; inactive means no such curve, though single readings can be large; an effect the other way counts as inactive or inconclusive.

Key:
[1] = qHTS assay for small molecule agonists of the p53 signaling pathway (AID 651631; calls by dose curve; further: nearly all actives have a fitted effect of over 15% in size)
How it was run: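 Beta-lactamase reporter activity under p53 response elements was quantified in HCT-116 cells by FRET fluorescence, following 16 h incubation with test compounds at 37 °C and 2 h substrate development at room temperature.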

[2] = qHTS assay for small molecules that induce genotoxicity in human embryonic kidney cells expressing luciferase-tagged ATAD5 (AID 651632); further: nearly all actives have a fitted effect of over 15% in size
How it was run: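 Genotoxicity read-out via ATAD5-luciferase: HEK293T cells, 16 hr compound incubation at 37C, Amplite detection.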

[3] = qHTS assay for small molecule agonists of the p53 signaling pathway - cell viability (AID 651633; calls by dose curve;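 further: p53RE-bla HCT reporter cells with a stable beta-lactamase p53 reporter; series mostly up to about 83 µM; nearly all actives have a fitted effect of over 30% in size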)
How it was run: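 p53RE-bla cells were treated with compound for 16 hours at 37 C. Cytotoxicity was then measured as CellTiter-Glo luminescence after 30 min at room temperature.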

[4] = qHTS assay for small molecules that induce genotoxicity in human embryonic kidney cells expressing luciferase-tagged ATAD5 - cell viability (AID 651634; calls by dose curve; further: nearly all actives have a fitted effect of over 25% in size)
How it was run: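 Live-cell protease activity (CellTiter-Fluor, fluorescence) indicates viability. HEK293T cells with luciferase-tagged ATAD5; 15.5 hr compound treatment at 37C.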

[5] = qHTS assay for small molecule disruptors of the mitochondrial membrane potential - cell viability (AID 720634; calls by dose curve;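 further: human HepG2 liver cancer cells; series mostly up to about 83 µM; nearly all actives have a fitted effect of over 20% in size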)
How it was run: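 Human hepatoma HepG2 cells were treated for 1 hr with test chemicals, then given m-MPI dye and CellTiter-Glo. Cell viability reflects luminescence proportional to cellular ATP.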

[6] = qHTS assay for small molecule disruptors of the mitochondrial membrane potential (AID 720635)
How it was run: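 HepG2 cells exposed to compound 1 hr at 37C, then Mito-MPS dye 30 min. Ratio read of aggregate (540/590 nm) versus monomer (490/535 nm) fluorescence.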

[7] = qHTS assay to test for compound auto fluorescence at 590 nm (red) in HepG2 cells (AID 720674)
How it was run: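 HepG2 cells, 2,000 per well in MEM with 10% FBS, attached overnight at 37 C, then got 23 nL compound or DMSO. After 1 hr at 37 C, 5% CO2, red fluorescence was read at 540/590 nm against Rose Bengal sodium as reference.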

[8] = qHTS assay to test for compound auto fluorescence at 535 nm (green) in HepG2 cells (AID 720675)
[9] = qHTS assay to test for compound auto fluorescence at 460 nm (blue) in HEK293 cells (AID 720678)
How it was run: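 Blue-channel (Ex/Em 405/460 nm) intensity measured in HEK293 cultures after overnight compound exposure at 37C; signal expressed relative to triamterene. Cells plated 2,000 per well in 10% dialyzed FBS medium and allowed 4-5 hr to attach.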

[10] = qHTS assay to test for compound auto fluorescence at 590 nm (red) in HEK293 cells (AID 720679)
How it was run: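 Red-channel autofluorescence (Ex/Em 540/590 nm; Rose Bengal sodium reference) was measured after overnight 37C, 5% CO2 exposure of attached HEK293 cells, 2,000 per well in medium with 10% dialyzed FBS.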

[11] = qHTS assay to test for compound auto fluorescence at 535 nm (green) in HEK293 cells (AID 720680)
[12] = qHTS assay to test for compound auto fluorescence at 460 nm (blue) in HEK293 cell free culture (AID 720681)
How it was run: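 Compounds were added to cell-free DMEM with 10% FBS and fluorescence read directly. The blue channel used 405 nm excitation and 460 nm emission, with triamterene as the reference fluorophore.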

[13] = qHTS assay to test for compound auto fluorescence at 535 nm (green) in HEK293 cell free culture (AID 720682)
How it was run: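 Each library compound, or DMSO control, is added by pintool to medium alone, comprising DMEM and 10% FBS. Emission at 535 nm following 485 nm excitation is quantified against fluorescein.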

[14] = qHTS assay to test for compound auto fluorescence at 590 nm (red) in HEK293 cell free culture (AID 720683)
How it was run: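 Cell-free wells of DMEM with 10% FBS received compound, and intrinsic fluorescence was read at excitation/emission 540/590 nm. Values expressed as equivalence to Rose Bengal sodium.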

[15] = qHTS assay to test for compound auto fluorescence at 590 nm (red) in HepG2 cell free culture (AID 720684)
How it was run: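 Compounds are added to culture medium (MEM, 10% FBS) lacking cells, then fluorescence is read at excitation 540 nm, emission 590 nm, with Rose Bengal sodium as the equivalency standard.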

[16] = qHTS assay to test for compound auto fluorescence at 460 nm (blue) in HepG2 cell free culture (AID 720685)
How it was run: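 Compound (23 nL) or DMSO pinned into cell-free MEM with 10% FBS; blue fluorescence read at 405/460 nm excitation/emission, expressed as auto-fluorescence equivalency to triamterene.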

[17] = qHTS assay to test for compound auto fluorescence at 535 nm (green) in HepG2 cell free culture (AID 720686)
[18] = qHTS assay to test for compound auto fluorescence at 460 nm (blue) in HepG2 cells (AID 720687)
How it was run: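 HepG2 cells in MEM with 10% FBS, attached overnight at 37 C, were exposed to compound or DMSO for 1 hr at 37 C, 5% CO2. Blue fluorescence was read at 405/460 nm, with triamterene as reference fluorophore.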

[19] = biological target: Glucocorticoid receptor (Homo sapiens) (UniProt P04150); assay: qHTS assay to identify small molecule agonists of the glucocorticoid receptor (GR) signaling pathway (AID 720691; active means well fitted activation curve with a large enough effect in the signal ratio in the repeat runs, not every such curve was filed as active; the % refers to the signal ratio)
Chain of Glucocorticoid receptor (Homo sapiens) (P04150 whole entry, looked up): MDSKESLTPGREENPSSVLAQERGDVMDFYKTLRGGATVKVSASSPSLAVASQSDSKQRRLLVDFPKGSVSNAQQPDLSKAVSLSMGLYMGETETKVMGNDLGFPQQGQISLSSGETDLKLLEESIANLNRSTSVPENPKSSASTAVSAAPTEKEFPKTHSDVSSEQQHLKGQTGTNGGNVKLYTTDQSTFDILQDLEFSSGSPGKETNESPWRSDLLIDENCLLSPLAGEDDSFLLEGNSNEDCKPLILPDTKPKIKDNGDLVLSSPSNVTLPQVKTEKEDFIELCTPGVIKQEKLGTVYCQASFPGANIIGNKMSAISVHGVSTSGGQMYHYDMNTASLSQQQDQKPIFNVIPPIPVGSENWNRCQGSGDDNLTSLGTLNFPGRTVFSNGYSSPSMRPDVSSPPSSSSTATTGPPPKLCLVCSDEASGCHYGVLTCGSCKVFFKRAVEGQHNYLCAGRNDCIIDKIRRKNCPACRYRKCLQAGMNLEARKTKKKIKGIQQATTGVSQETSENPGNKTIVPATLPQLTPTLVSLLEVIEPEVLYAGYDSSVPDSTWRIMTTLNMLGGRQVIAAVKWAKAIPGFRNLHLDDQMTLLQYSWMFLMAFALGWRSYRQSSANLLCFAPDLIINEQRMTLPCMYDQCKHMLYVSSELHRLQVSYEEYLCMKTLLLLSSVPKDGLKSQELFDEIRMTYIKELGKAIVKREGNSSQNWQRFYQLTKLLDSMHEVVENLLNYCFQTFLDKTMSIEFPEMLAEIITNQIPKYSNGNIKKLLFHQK
How it was run: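 Beta-lactamase reporter activity, read as fluorescence intensity, was measured in GR-bla HeLa cells exposed to compounds for 18 h at 37 C and then loaded with LiveBLAzer B/G FRET substrate for 2 h at room temperature.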

[20] = biological target: Glucocorticoid receptor (Homo sapiens) (UniProt P04150); assay: qHTS assay to identify small molecule antagonists of the glucocorticoid receptor (GR) signaling pathway (AID 720692; active means well fitted inhibition curve with a large enough effect in the signal ratio in the repeat runs, not every such curve was filed as active; the % refers to the signal ratio)
How it was run: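 Fluorescence from cleaved LiveBLAzer B/G FRET substrate reports GRE-driven beta-lactamase in HeLa cells; compounds are tested against 5 nM dexamethasone (final) over 18 h at 37 C, substrate incubation 2 h at room temperature.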

Measured: Potency

CC(Br)C(=O)O (stereo not given)
inactive: all assays above

C=CCO
inactive: all assays above

CCc1cccc(C)c1N(C(=O)CCl)C(C)COC (stereo not given)
not listed: [19] | [20]
inactive: all other assays above

CC(C)OC(=O)Nc1ccccc1
not listed: [19] | [20]
inactive: all other assays above

CC(C)NC(=O)N1CC(=O)N(c2cc(Cl)cc(Cl)c2)C1=O
not listed: [19] | [20]
inactive: all other assays above

c1cc2c3c(cccc3c1)CC2
inactive: all assays above

OC(O)C(Cl)(Cl)Cl
not listed: [19] | [20]
inactive: all other assays above

[N-]=[N+]=[N-]
inactive: all assays above

O=C(O)c1ccccn1
inactive: all assays above

CC1OC(C)OC(C)O1 (stereo not given)
not listed: [19] | [20]
inactive: all other assays above

CCOP(OCC)OCC
not listed: [19] | [20]
inactive: all other assays above

Nc1ccccc1C(=O)O
not listed: [19] | [20]
inactive: all other assays above

CCOC(=O)c1ccccc1C(=O)OCC
inactive: all assays above

CNC(=O)Oc1ccccc1OC(C)C
inactive: all assays above

Oc1ccccc1Cl
inactive: all assays above

CCCCOC(=O)c1ccccc1C(=O)OCCCC
not listed: [20]
inactive: all other assays above
